Experimental data taken from PubChem BioAssay AID2417 (National Center for Advancing Translational Sciences (NCATS), 2010).
Hit rate of the full screen: of about 140,000 compounds, about 4,300 (3.1%) were called active. Another 21% or so got no clear call; they are omitted. Only a selection was taken, and actives are over-represented in it overall. A number with no mark means an inactive call.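 Rule for the calls: active = readout at or below -70, meaning at least 70% loss of cells showing the perinucleolar compartment, a nuclear body marking cancer cells; inconclusive = readout between -30 and a set limit; inactive = the rest.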

Assay: High Content Assay for Compounds that inhibit the Assembly of the Perinucleolar Compartment;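 note: plate controls were DMSO wells for no effect and camptothecin positive control wells for full effect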
Settings: PC3M PTB-GFP, PNC prevalence imaging, 16 h; at 10 µM; active compounds read low
Procedure, shortened: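 Compounds are pinned in duplicate onto adhered PC3M cells stably expressing GFP-tagged PTB and incubated 16 h at 37 C. Cells are then fixed, nuclei stained with Hoechst, and PNC-positive cells counted.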

Compound	activity change (PNC), negative = inhibition
COc1ccccc1N1N=C(c2cccs2)CC1c1ccccc1 (stereo unspecified)	-19.6%
Cc1ccc(Oc2cc(NC(=O)CCCn3nc(C)c([N+](=O)[O-])c3C)cc([N+](=O)[O-])c2)cc1	5%
COCc1cc(C)nc2sc3c(=O)n(-c4cccc5ccccc45)nnc3c12	0.942%
CCn1nc(C(=O)OCC(=O)N2c3ccccc3CC2C)c2ccccc2c1=O (stereo unspecified)	-8.81%
CSc1cccc(NC(=O)CSc2ccccc2)c1	1.35%
C=CCOc1ccc(/C=N/NC(=O)C(C)Sc2ccccn2)cc1OCC (stereo unspecified)	17.5%
Cc1nonc1NC(=O)c1ccccc1Br	-15.2%
N#Cc1cccc(NC(=O)COC(=O)c2ccccc2C(=O)c2ccc(Cl)c([N+](=O)[O-])c2)c1	-102% (active)
Cc1onc(-c2ccccc2)c1C(=O)NNC(=S)NC(=O)c1ccc(F)cc1	19.1%
O=C(/C=C/c1c(Cl)cccc1Cl)NCc1ccccc1	-1.54%
CN(C)CCNC(=O)Nc1cccc(Cl)c1Cl	17.8%
Cc1ccc(S(=O)(=O)N2CC(=O)Nc3ccccc32)cc1C	5.54%
Cc1ccc(NC(=O)c2oc(=O)c3ccccc3c2-c2ccccc2)c(C)c1	36.6%
Cc1ccc(N(C(=O)c2ccc(CN3CCOCC3)o2)C(C(=O)NCCC(C)C)c2cccs2)c(C)c1 (stereo unspecified)	4.19%
NC(=O)CCC(NS(=O)(=O)c1ccc(Cl)cc1)C(=O)NCc1ccccc1Cl (stereo unspecified)	-7.93%
COc1ccc(C2=NOC(C(=O)NCc3ccco3)C2)cc1OC (stereo unspecified)	-87% (active)
COCc1[nH]nc2c1C(C1C=CCCC1)C(C#N)=C(N)O2 (stereo unspecified)	-107% (active)
CCOC(=O)C1CCc2nc3ccccc3c(=O)n21 (stereo unspecified)	-123% (active)
COc1ccc(-n2c(C)cc(C(=O)CN3C(=O)NC4(CCc5ccccc54)C3=O)c2C)cc1 (stereo unspecified)	-15%
CCCCn1c(SCc2ncc(-c3ccccc3)o2)nc2cc(S(N)(=O)=O)ccc21	27%
COC(=O)C1=C(C(=O)OC)C2(OC1c1ccc(Br)cc1)C(=O)c1ccccc1C2=O (stereo unspecified)	-100% (active)
C/C(CCC(=O)OC[C@H]1O[C@H](C#Cc2ccccc2)C=C[C@@H]1Oc1ccc(C)cc1)=N\OC[C@@H](O)[C@H]1O[C@@H]2OC(C)(C)O[C@@H]2[C@H]1O	49%
COc1ccc(-c2ccnc(SCC(=O)N3CCOCC3)n2)cc1	-100% (active)

Compound	activity change (PNC), negative = inhibition
Cc1nc2ccccc2c(=O)n1CCCn1ccnc1	-81.9% (active)
O=c1cc(CN2CCN(S(=O)(=O)/C=C/c3ccccc3)CC2)c2ccc(O)cc2o1	-11.6%
Cc1ccc(-c2csc(NNC(=O)c3ccccc3)n2)cc1	-13.8%
O=C(ON=C1CCN(S(=O)(=O)c2ccccc2)CC1)c1ccc(Cl)cc1	-100% (active)
COC(=O)Cc1ccc(OCC(=O)Nc2ccc(OC(F)(F)F)cc2)cc1	-17.1%
COc1ccc(C(=O)Nc2ccc(S(=O)(=O)Nc3onc(C)c3C)cc2)cc1OC	85.8%
COc1cccc(NC(=O)Cn2cnc3sc(C)c(S(=O)(=O)N4CCN(C)CC4)c3c2=O)c1	-100% (active)
C=C(C)c1cccc(C(C)(C)NC(=O)NC2CCCC2)c1	24%
CCOC(=O)NC(=O)C(=CNc1cccc(OC)c1)C(=O)NC(=O)OCC	45.4%
O=C(Nn1c(-c2ccc(Cl)cc2)nc2ccccc2c1=O)c1cccnc1Cl	8.85%
COc1ccccc1/C=N\Nc1cc(C)nc(-n2nc(C)cc2C)n1	-20.8%
CCn1nc(C)c(/C=N/NC(=O)Cc2ccc(Cl)cc2)c1C	49.9%
CCCCNS(=O)(=O)c1ccc2nc(SCC(=O)Nc3cc(C)cc(C)c3)[nH]c2c1	35.2%
CC1Cc2ccccc2N1C(=O)CSc1nc2ccccc2o1 (stereo unspecified)	31.3%
CCN1CN(Cc2ccccc2)CNC1=S	-4.78%
Cc1cccc(CC(=O)Nc2c3c(nn2-c2cccc(Cl)c2)CS(=O)C3)c1 (stereo unspecified)	-2.34%
CCOC(=O)c1c(NC(=O)c2ccc(Br)o2)sc2c1CCCC2	2.82%
O=C(NCCNc1ccc([N+](=O)[O-])cc1)c1cccc2c(Br)cccc12	-86.3% (active)
CCCCN=C1N/C(=C\c2ccco2)C(=O)N1c1ccccc1	-16.5%
COc1cc2c(cc1NC(=O)CN1CCN(S(=O)(=O)c3ccc(F)cc3)CC1)oc1ccccc12	-22.6%
Cc1cc(NS(=O)(=O)c2ccc(NC(=S)NC(=O)c3ccc(F)cc3Cl)cc2)no1	-22%
CCOC(=O)N1CCN(C(=O)COc2ccc(Br)cc2)CC1	-29.5%
CCc1ccc(N2CC(C(=O)NC3=NCCS3)CC2=O)cc1 (stereo unspecified)	10.4%

Compound	activity change (PNC), negative = inhibition
CCOC(=O)CSC1=C(C#N)C(c2ccco2)C(C(=O)OCc2ccccc2)=C(C)N1 (stereo unspecified)	-21.7%
COc1ccc(COC(=O)N/N=C(\C)CC(=O)Nc2ccc(Cl)cc2)cc1	20.7%
COc1cccc2c(O)cc(=O)n(C)c12	3.35%
CC(=O)Nc1ccc(S(=O)(=O)NCC(=O)OCc2cc(=O)oc3ccc4ccccc4c23)cc1	-24.6%
Cc1ccc2[nH]c(C(=O)O)c(NC(=O)c3ccccc3[N+](=O)[O-])c2c1	17.5%
Cc1ccc2c(Cl)c(C(=O)NCCCn3ccnc3)sc2c1	-3.58%
O=C(NC(=O)N1CCOCC1)c1ccccc1	6.63%
CN(CC(=O)NCCc1ccccc1)S(=O)(=O)c1cnc[nH]1	-5.8%
CCOC(=O)c1sc(NC(=O)COc2ncnc3ccccc23)c(C(=O)OCC)c1C	-95.9% (active)
Cc1ccc(CNC(=O)C2CC(c3ccccc3[N+](=O)[O-])=NO2)o1 (stereo unspecified)	-9.83%
CCCOC(=O)c1ccc(N2C(=O)c3ccccc3C2=O)cc1	-21.8%
CC(=O)Nc1ccc(S(=O)(=O)N2CCN(c3ccc([N+](=O)[O-])c(NCCN4CCOCC4)c3)CC2)cc1	-13.1%
CCCc1cc(=O)[nH]c(SCC(=O)N2CCN(S(=O)(=O)c3ccc(C)cc3C)CC2)n1	-20%
O=C(CNCCO)NC12CC3CC(CC(C3)C1)C2	20.6%
COc1cccc(N2CCN(C3CC(=O)N(c4ccc(Cl)cc4)C3=O)CC2)c1 (stereo unspecified)	-3.5%
Cc1ccc(S/C(=N\S(=O)(=O)c2ccc(Cl)cc2)c2ccccc2)cc1	-26.8%
Cc1ccc(Cl)cc1N1CCN(C(=O)c2cccc3c(=O)c(C)c(-c4ccccc4)oc23)CC1	2.98%
Cc1ccc(N(C(=O)C(F)(F)F)C(C(=O)NC2CCCCC2)c2ccncc2)cc1C (stereo unspecified)	0.653%
COc1ccc(OCCNS(=O)(=O)Cc2ccccc2)cc1	21.5%
COc1ccccc1N1CCN(Cc2nnnn2CCc2ccccc2)CC1	-5.45%
COC(=O)c1c(NC(=O)c2cccs2)sc2c1CCCC2	-6.02%
Cc1nc(SCC(=O)Nc2cc(C)on2)c2c3c(sc2n1)CCCC3	-9.46%
CC(C)(C)n1nnc(CCc2nnn(C(C)(C)C)n2)n1	-91.9% (active)

Compound	activity change (PNC), negative = inhibition
N/C(=N\OS(=O)(=O)c1cccc([N+](=O)[O-])c1)c1ccncc1	-108% (active)
Cc1ccc(C(=O)c2c(NC(=O)c3ccccc3)sc(C)c2C)cc1	71.1%
Nc1nc(SCC(=O)NCCN2CCOCC2)nc2sc3c(c12)CCC3	3.5%
COC(=O)Cc1ccc(NC(=S)NCc2ccccc2)cc1	-25.7%
CNC(=S)N1CCN(c2ccccn2)CC1	-10.5%
O=C(COC(=O)c1cc(-c2cccs2)nn1-c1ccccc1)Nc1cc([N+](=O)[O-])ccc1Cl	21.6%
CC(C)N1C(=O)N(c2ccccc2)C(C)(O)CC1(C)C (stereo unspecified)	-24.7%
CCC1(CC)Cc2ccccc2-c2nc3ccccc3c(=O)n21	35.3%
COc1cccc(N2C(=O)CC(N3CCN(S(=O)(=O)c4ccccc4)CC3)C2=O)c1 (stereo unspecified)	-19.9%
COCCn1c(=S)[nH]c2cc(C(=O)NCCc3ccc(OC)c(OC)c3)ccc2c1=O	26.1%
COCCn1c(C)cc(C(=O)CSc2ncnc3sc4c(c23)CCC4)c1C	-100% (active)
CCOC(=O)C1=C(C)NC(=S)NC1c1cccs1 (stereo unspecified)	-93.3% (active)
Cc1ccc(NC(=O)c2sccc2C)cc1[N+](=O)[O-]	-105% (active)
CCOC(=O)c1ccc(NC(=O)CSc2ncccn2)cc1	-27.8%
Cc1nn(C)c(C(=O)NNC(=S)NC2CCCCC2)c1Cl	8.24%
COc1ccc(NC(=O)c2sccc2SCC#N)cc1	-88.1% (active)
O=[N+]([O-])c1ccccc1SNc1ccccn1	-0.121%
CC(C)Nc1nc(N(c2ccccc2)c2ccccc2)nc(-n2ccnc2)n1	-4.69%
Cc1ccccc1C(OCCN(C)C)C1CCCCC1 (stereo unspecified)	-5.25%
CCOC(=O)c1c(C)[nH]c(=S)c(C#N)c1-c1ccccc1	32.4%
COc1ccc(/C=C(\C#N)C(=O)NCCCn2ccnc2)cc1	60.5%
Fc1ccc(N2N=C(c3cccs3)CC2c2ccco2)c(F)c1 (stereo unspecified)	17.8%
